Our source for the Potency values is PubChem BioAssay (NCATS).

Structures are written as SMILES. Results filed as inconclusive are left out. Calls of active or inactive are those of the source. The call rests on the fitted dose curve; in most records, active means well fitted inhibition curve with a large enough effect; inconclusive means small, poorly fitted or top-dose-only effect; inactive means no such curve, though single readings can be large or run the other way.
Potency means the concentration at half of the fitted maximal effect.

The nature of this experiment: BET inhibitor-based combinations targeting novel dependencies in MECOM-rearranged (r) AML: UCSD-AML1 cell line (AID 2202235). Further: nearly all actives have a fitted effect of over 40% in size. Conditions: UCSD-AML1 AML cells viability, CellTiter-Glo, 48 h; series mostly up to 46 µM. From the text:
Ecotropic viral insertion site 1 (EVI1) is located on chromosome 3q26.2 as part of the MECOM (MDS and EVI1 complex) locus. Under normal hematopoiesis, EVI1 is a regulator of hematopoietic stem cell maintenance and self-renewal and EVI1 levels decrease as the cells differentiate. In approximately 5-10% of de novo acute myeloid leukemia (AML) EVI1 is aberrantly expressed, including Chromosomal inv(3)(q21;q26.2) or t(3;3)(q21;q26.2) alterations (MECOM-r) that account for about 50% of AML with EVI1 overexpression 31. AMLs with high levels of EVI1 have a poor prognosis and an overall survival time averaging between 10-14 months. EVI1 overexpression confers resistance in leukemia cells, highlighting the need to develop new targeted therapies for EVI1 overexpressing AMLs. Here, we performed an unbiased chemical drug screening by evaluating the single agent activity of a collection of 2,480 oncology-focused, approved and investigational drugs (NCATS Mechanism Interrogation Plates, MIPE v5.0) against a panel of seven AML cell lines. These included four MECOM-r cell-lines (AML-191, AML-194, UCSD-AML1 and HNT-34) and three non-MECOM-r AMLs (MV4-11, OCI-AML3 and SET-2). Exploiting the mechanistic redundancy built in the library, we identified target-level sensitivities in MECOM-r AML cells and relative activity as compared to other AML subtypes.
A collection of 2480 mechanistically annotated dugs (MIPE v5.0) was used to screen four 3q26.2 rearranged AML cell lines and three non-3q26.2 rearranged AML cell lines. This library purposely exploits redundancy by including multiple inhibitors of key onco-targets, while simultaneously encompassing mechanistic diversity, targeting more than 800 distinct mechanisms of action. Briefly, cells were seeded in 5 uL of growth media using a Multidrop Combi dispenser into 1536 well white polystyrene tissue culture treated plates (Corning) at a density of 500cells/well. For each cell-line, for each of the 2480 drugs in MIPE v5.0 library, an 11-point dose curve was generated via a 1536 pin-tool. Plates were incubated for 48 hr at standard incubator conditions, covered by a stainless steel gasketed lid to prevent evaporation. Cell viability was determined by luminescence based, Cell Titer Glo assay (Promega). In detail, 3 uL of Cell Titer Glo were added to each well and plates were incubated at room temperature for 15 min with a stainless-steel lid in place. Luminescence readings were taken using a Viewlux (PerkinElmer) with a 2 s exposure time per plate. Compound dose-response curves were normalized to DMSO and empty well controls on each plate. Quantitative drug activity data from dose-response curves was determined utilizing area Under the Curve (AUC) and Z-transformed AUC (Z-AUC, a mean-centering transformation applied to each individual cell-line screened).
In general terms: ATP-based viability assays read luminescence as a measure of living cells.
Consider `NC[C@@](O)(c1ccc(Cl)cc1)c1ccc(-c2cn[nH]c2)cc1`, for which the Potency is 9340 nM (active).
The result for `COC(=O)c1ccc([C@H]2c3[nH]c4ccccc4c3C[C@H](C(=O)OC)N2C(=O)CCl)cc1` reads 166 nM (active).
The result for `CC[C@@]1(O)C(=O)OCc2c1cc1n(c2=O)Cc2c-1nc1ccccc1c2CCNC(C)C` reads 7.4 nM (active); that for `Nc1nc(OC(c2ccc(-c3cccc(F)c3)cc2)C(F)(F)F)cc(-c2ccc(C[C@H](N)C(=O)O)cc2)n1` (stereo not given in full), “inactive”.
In the case of `CCCCCCCOc1ccc(CCC(N)(CO)CO)cc1C(F)(F)F`, the Potency was 10500 nM (active).
The result for `COc1ccc2c(c1OC)C(=O)OC2[C@H]1c2c(cc3c(c2OC)OCO3)CCN1C` (stereo not given in full) reads “inactive”; that for `Cc1ncsc1-c1ccc([C@H](C)NC(=O)[C@@H]2C[C@@H](O)CN2C(=O)[C@@H](NC(=O)COCCCOCCNC(=O)C[C@@H]2N=C(c3ccc(Cl)cc3)c3c(sc(C)c3C)-n3c(C)nnc32)C(C)(C)C)cc1`, 83.3 nM (active).
In the case of `COc1ccc(Cl)cc1-c1cc(=O)[nH]c(=S)n1CC(N)=O`, the Potency entry was “inactive”.
The result for `CO[C@H]1/C=C/O[C@@]2(C)Oc3c(C)c(O)c4c(O)c(c5c(c4c3C2=O)=NC2(CCN(CC(C)C)CC2)N=5)NC(=O)/C(C)=C/C=C/[C@H](C)[C@H](O)[C@@H](C)[C@@H](O)[C@@H](C)[C@H](OC(C)=O)[C@@H]1C` reads “inactive”.
The result for `COc1ccc2[nH]c(C(=O)N3CCC(CC(C)(C)O)CC3)cc2c1` reads “inactive”; that for `CC(C)(O)c1coc(S(=O)(=O)NC(=O)Nc2c3c(cc4c2CCC4)CCC3)c1`, “inactive”.
The result for `COc1cc(C(C)C)c2c(c1)S(=O)(=O)N(COc1cc(=O)n3cccc(OCCN4CCCCC4)c3n1)C2=O` reads 26300 nM (active); that for `COc1cc(F)ccc1-c1ncnc(Nc2cccc(CS(C)(=N)=O)c2)n1` (stereo not given), 833 nM (active); that for `CCC(C)CNCC(=O)N1CCc2sccc2C1c1cccc(C)n1` (stereo not given), “inactive”.
In the case of `C[C@@H](OC[C@@]1(c2ccccc2)CC[C@]2(CCC(=O)N2)CN1)c1cc(C(F)(F)F)cc(C(F)(F)F)c1`, the Potency is 23500 nM (active).
Under `Cc1cc(C)c(CNC(=O)c2cc(-c3ccc(N4CCN(C)CC4)nc3)cc3c2c(C)cn3C(C)C)c(=O)[nH]1` stands “inactive”.
The result for `COc1cc2ncnc(Nc3cccc(Cl)c3F)c2cc1OC(=O)N1CCN(C)C[C@H]1C` reads “inactive”; that for `O=C(NCc1ccncc1)C12C[C@H]3C[C@@H](C1)CC(c1ccc(Cl)cc1)(C3)C2`, “inactive”.
Regarding `CCn1cc(-c2ccnc3[nH]c(-c4cccc(CN(C)C)c4)cc23)c(-c2ccc(NC(=O)N(C)C)cc2)n1`, the Potency was 4170 nM (active).
Regarding `CNS(=O)(=O)Nc1nccc(Cc2c(C)c3ccc(Oc4ncccn4)cc3oc2=O)c1F`, the Potency is 525 nM (active).
Under `CN(C(=O)c1c(O)c2ccccc2n(C)c1=O)c1ccccc1` stands “inactive”; under `N#Cc1ccc(-c2c(-c3ncn[nH]3)sc(N3CCOCC3)c2C#N)c(F)c1`, 1320 nM (active); under `COc1ncc(-c2ccc3nccc(-c4ccnnc4)c3c2)cc1NS(=O)(=O)c1ccc(F)cc1F`, 37.2 nM (active).
The result for `CCC[C@H](NC(=O)/C(C#N)=C/c1cccc(Br)n1)c1ccccc1` reads 3320 nM (active); that for `Nc1nc2c(c(=O)[nH]1)N1CN(c3ccc(C(=O)N[C@@H](CCC(=O)O)C(=O)O)cc3)CC1CN2` (stereo not given in full), 934 nM (active).
The result for `COc1ccc2c(c1)[C@]1(C[C@H]1c1ccc3c(/C=C/c4ccc(CN5C[C@@H](C)O[C@@H](C)C5)cc4)n[nH]c3c1)C(=O)N2` reads 18600 nM (active); that for `COc1ccnc2[nH]cc(C(=O)C(=O)N3CCN(C(=O)c4ccccc4)C[C@H]3C)c12`, “inactive”; that for `CC(C)n1c(=O)cc(N[C@@H](C)c2ccccc2)[nH]c1=O`, “inactive”.
`COC(=O)Nc1nc2ccc(C(=O)c3ccccc3)cc2[nH]1`: the Potency is 296 nM (active).
The result for `NC(=O)c1cnc2[nH]ccc2c1NC1C2CC3C[C@H]1CC(O)(C3)C2` (stereo not given in full) reads 833 nM (active).
In the case of `Nc1ccc(F)cc1NC(=O)c1ccc(CNC(=O)/C=C/c2cccnc2)cc1`, the Potency is 5250 nM (active).
The result for `CCC(=O)N1CCOc2c(cc(-c3cc(OC)cc(OC)c3)cc2C(=O)N[C@H]2CCCN(C)C2)C1` reads 20900 nM (active); that for `O=C(O)CCC=CCC[C@@H]1[C@H](N2CCCCC2)[C@@H](O)C[C@@H]1OCc1ccc(-c2ccccc2)cc1`, “inactive”; that for `COCCn1c2c([n+](Cc3cnccn3)c1C)C(=O)c1ccccc1C2=O`, 105 nM (active).
The result for `CC(C)(C)c1[nH]cnc1/C=c1\[nH]c(=O)/c(=C/c2ccccc2)[nH]c1=O` reads 59 nM (active).
As for `O=C(CCCCCCC(=O)N/N=C/c1ccc(N(c2ccccc2)c2ccccc2)cc1)NO`, the Potency was 7420 nM (active).
Under `CO[C@H]1C(=O)[C@]2(C)[C@@H](OC)C[C@H]3OC[C@@]3(OC(C)=O)[C@H]2[C@H](OC(=O)c2ccccc2)[C@]2(O)C[C@H](OC(=O)[C@H](O)[C@@H](NC(=O)OC(C)(C)C)c3ccccc3)C(C)=C1C2(C)C` stands 2.3 nM (active).
For the molecule `CC(C)c1c(-c2ccccc2)nc2c(C#N)c[nH]n2c1=O`, the Potency entry was “inactive”.
The result for `COc1cc(NS(C)(=O)=O)ccc1Nc1c2ccccc2nc2ccccc12` reads 417 nM (active).
Under `CN(C)CCCN=c1c2ccccc2n(C)c2[nH]c(=O)n(C)c(=O)c12` stands 26300 nM (active).
